From ChEMBL document CHEMBL3988442, “University of Dundee, Small-Polar-MMV Screening Library” (2021)
The campaign covered roughly 69,000 compounds. About 950 (1.4%) showed an effect of 50% or more. For the sample, strong results were picked, then their nearest neighbours and some compounds at random.

What follows are compounds tested on Mycobacterium tuberculosis (assay: Cornell M. t heat shock assay; also: in the data most compounds retested in dose-response had high values).
Type: functional, organism-based
Parameters: dose or concentration left out as unconfirmed

Row | Compound | Percent Effect
1 | CC(=O)N1CCN(c2ccc3ccc(C(=O)NC4CCCC4)cn23)CC1 | 69.47%
2 | CNc1cc(C2CCCNC2)nc(C)n1.Cl.Cl (stereo not given) | -17.65%
3 | O=C(c1nc(Cc2c[nH]c3ccccc23)no1)N1CCCCC1 | 12.78%
4 | COc1cccc(CN2CC(O)CN(C(=O)C3CC3)CC2=O)c1OC (stereo not given) | 31.08%
5 | Cc1ccc(CN2Cc3ccccc3O[C@]3(CC[C@H](CO)CC3)C2)s1.Cl | -7.456%
6 | Cc1cc(C(F)(F)F)nc(CCNC(C)Cn2nc(C)cc2C)n1 (stereo not given) | 1.181%
7 | COc1cc2cc(C)c(SCCN3CCCC3)nc2cc1OC.Cl | 5.186%
8 | Cn1cc(CN2C[C@H](Oc3ncccc3F)[C@H]3OCCC[C@H]32)cn1.O=C(O)C(F)(F)F.O=C(O)C(F)(F)F.O=C(O)C(F)(F)F | -12.51%
9 | COc1ccc(CNC(Cc2ccsc2)c2ncccc2C)cc1OC (stereo not given) | 96.19%
10 | CC(C)NC(=O)c1cc2c(s1)CCN2C(=O)CN(C)C | -7.193%
11 | Cn1ccnc1-c1ccc(NCC2COc3ccccc3O2)nn1 (stereo not given) | 32.53%
12 | O=c1[nH]c(-c2ccncc2)nc2c1CCN(S(=O)(=O)N1CCCC1)C2 | -2.171%
13 | COCCN1CCC2(CC1)CC(NC(=O)COC)c1ccccc1O2.O=C(O)C(F)(F)F (stereo not given) | -4.974%
14 | CCS(=O)(=O)Nc1cnn(Cc2cccc(Cl)c2)c1 | 69.75%
15 | CC(C)c1nc(CSc2nnc(C3CC3)n2CC(N)=O)no1 | -3.28%
16 | O=C(O)C(F)(F)F.O=C(c1ccc[nH]1)N1CCc2c(COCC3CC3)cncc2C1 | -0.4009%
17 | Cc1noc(C)c1CN1CCO[C@H]2CN(C(=O)C3CCOCC3)C[C@H]21.O=C(O)C(F)(F)F | -18.06%
18 | Cc1nc(N2CCCC2)nc2c1CCN(Cc1ccco1)CC2.O=C(O)C(F)(F)F | 66.31%
19 | Cc1ccc(CN2CCC3(CC2)C(=O)N(C)c2ccccc23)s1.O=C(O)C(F)(F)F | 67.96%
20 | Cc1cnn(CC2CCCN2CC(=O)NC2CCOCC2)c1 (stereo not given) | -0.7823%

Row | Compound | Percent Effect
21 | CCc1n[nH]c(C(=O)NCCn2ccnc2C)c1C | -101%
22 | CC1c2ncc(CNC(=O)C3CC3)n2CCN1CC1CCC1.O=C(O)C(F)(F)F (stereo not given) | -0.1216%
23 | CCC1=N[C@@]2(CC[C@@H]3CN(Cc4ccc(Cl)cc4)C[C@@H]32)C(=O)N1.O=C(O)C(F)(F)F | 4.216%
24 | Cc1cnn(CC2CN(CCCS(C)(=O)=O)CCO2)c1 (stereo not given) | 7.266%
25 | COCCNC1(c2ccc(Cl)cc2)CCOCC1 | 20.91%
26 | CCc1nc(N2CCCC(CCCOC)C2)c2cnn(C)c2n1 (stereo not given) | -4.574%
27 | O=C(Nc1cccnc1)[C@H]1C[C@@H]2CN(C(=O)NC3CCCC3)C[C@H]1O2 | -0.1164%
28 | CCN(CCn1c(=O)oc2ccccc21)CC1CCOCC1 | 86.99%
29 | CC(C)c1nc(CC(=O)Nc2nc(CN3CCCCCC3)cs2)cs1 | 104.4%
30 | Cc1nc(CN2C(=O)C[C@H]3[C@H]2CCN3CC2CCOC2)cs1.O=C(O)C(F)(F)F (stereo not given in full) | -4.028%
31 | CC(C)Nc1nc(N2CCCC2)nc2c1CN(S(C)(=O)=O)CC2 | 11%
32 | Cc1ccc2c(c1)C(NCc1nnc3n1CCCCC3)CCCO2 (stereo not given) | -13.54%
33 | CN1[C@H]2CC[C@@H]1CN(C(=O)c1ccc(-c3ccccc3)[nH]1)CC2 | 5.823%
34 | O=C(O)C(F)(F)F.c1coc(CN2CCC3(CC2)COC(COCC2CC2)C3)c1 (stereo not given) | -19.69%
35 | O=C(NCCCN1CCCCC1)c1ccc(-n2ccc3ccccc32)s1 | 102.3%
36 | Cc1cnc(NS(=O)(=O)c2cccc(C#N)c2)s1 | -32.7%
37 | Cc1cnn(CC(C)NCc2nc(-c3ccccn3)no2)c1 (stereo not given) | -11.38%
38 | O=C(O)C(F)(F)F.O=C(O)C(F)(F)F.c1cncc(C2COC3(CCN(CC4CCOCC4)CC3)C2)c1 (stereo not given) | -13.27%
39 | Cc1ccc(CN2Cc3nnn(C)c3C(COCc3ccccn3)C2)s1.O=C(O)C(F)(F)F.O=C(O)C(F)(F)F (stereo not given) | -10.17%
40 | CC(N)Cc1ccccc1Sc1ccccc1.O=C(O)/C=C\C(=O)O (stereo not given) | 31.83%

Row | Compound | Percent Effect
41 | CC(C)=CCN1C(=O)[C@H]2CC[C@@H]1CN(Cc1cccnc1N)C2 | 105.7%
42 | CCCn1c(NCCc2ccccc2)nc2c(C)nn(C)c2c1=O | 22.06%
43 | Cc1ccc(CNC(C)c2cc(F)ccc2N2CCN(C)CC2)o1 (stereo not given) | -35.24%
44 | O=C(CC1CC1)N1CCc2ncc(CN3CCOCC3)n2CC1.O=C(O)C(F)(F)F | 2.118%
45 | Cc1ccc(C(=O)N2Cc3c(CN(C)C)nn(C)c3C2)cc1C.O=C(O)C(F)(F)F | -17.18%
46 | CNC(=O)C1Cn2ccnc2C2(CCN(Cc3ccncc3)CC2)O1.O=C(O)C(F)(F)F.O=C(O)C(F)(F)F.O=C(O)C(F)(F)F (stereo not given) | -2.036%
47 | CC(C)CCC1=NC2(CCN(C(=O)N3CCN(C)CC3)CC2)C(=O)N1 | 15.27%
48 | Cc1cc(NC(=O)NCCc2ccsc2)n(C)n1 | 63.69%
49 | COc1cccc(CC(=O)N2CC[C@@H]3[C@H](CC2)N(C)CCS3(=O)=O)c1.O=C(O)C(F)(F)F | 5.677%
50 | Cc1cc2nc(C(C)C)cc(NCC(c3ccccn3)N(C)C)n2n1 (stereo not given) | 107.7%
51 | COCc1cccc(S(=O)(=O)Nc2ncc(C)s2)c1 | 15.26%
52 | COCC1c2c(cnn2C)CCN1Cc1ccc(C)cc1.O=C(O)C(F)(F)F.O=C(O)C(F)(F)F (stereo not given) | -35.12%
53 | CCN(CC)c1ncc(CNC2CCc3ncnn3C2)s1 (stereo not given) | 0.07548%
54 | CCN1CC[C@@H]2OC[C@H](C(=O)NCc3cccs3)C[C@@H]2C1 | 64.41%
55 | CN(C)[C@H]1CCN(c2ccnc(C(=O)NCc3ccco3)c2)C1 | 19.62%
56 | NCC1CCC2(CCN(C(=O)c3ccccn3)CC2)CO1.O=C(O)C(F)(F)F.O=C(O)C(F)(F)F (stereo not given) | 3.829%
57 | Cc1nc(Nc2nnc(C)s2)cc(C2CCCN2)n1.Cl (stereo not given) | -7.337%
58 | c1cnn(CCNCc2csc(-c3ccc4c(c3)OCO4)n2)c1 | 65.17%
59 | Cc1ccc(CN2CC[C@H]3OCC[C@@H](C(=O)NC4CC4)[C@@H]3C2)o1.O=C(O)C(F)(F)F | -2.405%
60 | CC1c2ncc(Cn3cccn3)n2CCN1c1ncccn1.O=C(O)C(F)(F)F (stereo not given) | 40.47%
